Measurements taken from patent US5487994, “Insertion and deletion mutants of FokI restriction endonuclease” (The Johns Hopkins University).

B1: hemi-methylated substrate (GGATG strand) (dsDNA)
DNA 1: CTAGAGTCAGAATTCGAAGACTTGCCGGATGATCTGCAGGCCAGCTGTGGCGTCTAAATTGA
DNA 2: AGCTTCAATTTAGACGCCACAGCTGGCCTGCAGATCATCCGGCAAGTCTTCGAATTCTGACT
modifications: N6-methyladenine in GGATG strand of FokI site
B2: fully methylated substrate (dsDNA)
DNA 1: B1 DNA 1
DNA 2: B1 DNA 2
modifications: N6-methyladenine in both strands of FokI site
B3: hemi-methylated substrate (CATCC strand) (dsDNA)
DNA 1: B1 DNA 1
DNA 2: B1 DNA 2
modifications: N6-methyladenine in CATCC strand of FokI site

target: FokI endonuclease wild-type (Flavobacterium okeanokoites, UniProt P14870 P14870:2-579); test: filter; with poly(dI-dC), 1 mM EDTA, 22 C; details: tags: expressed in E. coli RR1 from pRRSfokIR; label: 32P
Description: The filter binding assays were performed in duplicate using *Fok*I or mutant enzymes and the four different synthetic substrates, SEQ ID NO:12, SEQ ID NO:13, hemi-methylated oligonucleotide of SEQ ID NO:12 and hemi-methylated oligonucleotide of SEQ ID NO:13. Nine different concentrations for each of the enzymes were made by serial dilutions ([…], 2000, 667, 222, 74.1, 24.7, 8.23, 2.74 and 0.914 nM). The enzymes were mixed with 40 nM of each labelled substrate along with 50 μg/ml p(dI-dC) and 50 μg/ml BSA in 50 μl of buffer A[10 mM Tris. phosphate (pH 8.0), 7 mM 2-mercaptoethanol, 1 mM EDTA, 50 mM NaCl, and 10% (vol/vol) glycerol]. The samples were incubated at 22° C. for 1 hr and then loaded on to nitrocellulose filters. The filters were washed twice with 0.5 ml of buffer A, dried and counted using the scintillation counter.
Why does the four amino-acid residue insertions enable the mutant enzymes to cleave hemi-methylated DNA and not the larger inserts? The four codon insertions could increase the affinity of the mutants for the hemi-methylated DNA. The binding affinities of wild-type enzyme and both four codon insertion mutants were compared by filter binding assays using the synthetic oligonucleotide substrates (FIGS. 9A, 9B and 9C). The binding affinities were measured in the presence of non-specific DNA, poly dI-dC.

Chain of FokI endonuclease wild-type (P14870 2-579, one chain of several): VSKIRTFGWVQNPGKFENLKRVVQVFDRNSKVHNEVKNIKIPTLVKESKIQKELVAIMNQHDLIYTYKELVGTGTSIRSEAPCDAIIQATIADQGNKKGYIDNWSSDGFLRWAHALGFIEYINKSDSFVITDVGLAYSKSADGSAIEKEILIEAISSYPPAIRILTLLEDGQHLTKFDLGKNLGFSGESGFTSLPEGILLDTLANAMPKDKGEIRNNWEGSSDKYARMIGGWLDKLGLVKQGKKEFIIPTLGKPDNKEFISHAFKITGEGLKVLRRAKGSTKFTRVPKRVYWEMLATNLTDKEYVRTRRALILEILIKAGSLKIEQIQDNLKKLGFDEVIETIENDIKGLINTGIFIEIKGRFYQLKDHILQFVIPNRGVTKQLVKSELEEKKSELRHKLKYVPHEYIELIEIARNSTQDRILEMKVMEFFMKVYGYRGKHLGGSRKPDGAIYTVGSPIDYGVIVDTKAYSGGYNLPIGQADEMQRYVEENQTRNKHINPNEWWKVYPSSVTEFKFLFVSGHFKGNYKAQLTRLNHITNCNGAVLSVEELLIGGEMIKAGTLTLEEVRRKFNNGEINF

Binder	binding signal
B1	~100 fold less efficient than unmethylated
B2	~100 fold less efficient than unmethylated
B3	~100 fold less efficient than unmethylated
